# Values joined by “and” are separate entries in the source; they are usually repeats but may differ in a detail not shown here. Equal entries are not always repeated. Hit rate of the full screen: of about 350,000 compounds, about 5,500 (1.6%) were called active.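 The calls were made as follows: active = significant combined selectivity score with lowered wild-type GFP, culture density cut under 30%, mutant RFP and density less affected; inactive = any of these conditions unmet.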 The full list was thinned out, with actives kept by preference.
# Assay: GFP drop in mixed WT/humanized-ribosome E. coli culture – GFP/RFP fluorescence, OD600, single point, bacterial rRNA inhibitor project, primary screen (AID 720706)
# Details: E. coli WT GFP vs humanized-ribosome RFP mutants, 24 h; GFP signal change (wild-type ribosome): stronger effect = lower value, DMSO median 0, no signal -100; OD600 change: measured here: OD600 growth, DMSO median 0, no signal -100; RFP signal change: measured here: RFP humanized mutant strains, DMSO median 0, no signal -100, concentration not given here
SMILES,GFP signal change (wild-type ribosome),OD600 change,RFP signal change
COc1ccc(NC(=O)Nc2ccc3c(c2)CC(=O)N([C@H](C)CO)C[C@H](C)[C@H](CN(C)S(=O)(=O)c2ccccc2)O3)cc1,0.245% (inactive),-2.9%,0.358%
CCn1c2ccccc2c2cc(NC(=O)COC(=O)c3cc(S(=O)(=O)N4CCCCC4)ccc3Cl)ccc21,10.5% (inactive),8.82%,4.22%
CC1CCCC(NC(=O)COC(=O)[C@@H]2CC(O)CN2S(=O)(=O)c2ccc3c(c2)OCCO3)C1C (stereo partly drawn),-31.5% (active),-14.6%,-2.13%
CCCNC(=O)N1[C@H](CO)[C@@H](c2ccc(-c3ccc(C(=O)N(C)C)cc3)cc2)[C@@H]1C#N,6.87% (inactive),16.3%,-2.83%
CCCNC(=O)c1cc2c(c(-c3cccc(-c4ccc(C#N)cc4)c3)n1)[C@@H](CCO)N(C(=O)CC)C2,-28.9% (active),-16.6%,9.41%
CCCc1cc(=O)oc2cc(OCC(=O)Nc3ccc(CN4CCOCC4)cc3)c(Cl)cc12,0.107% (inactive),0.304%,-1.17%
O=C(c1ccccc1)N1CC(=O)N2[C@@H](CO)[C@H](c3ccc(C#CCC4CCCC4)cc3)[C@@H]2C1,-0.385% (inactive),4.12%,15.8%
S=C(NN=Cc1ccccn1)Nc1ccccn1,-3.3% (inactive),1.4%,-6.11%
C[C@H]1CCCCO[C@@H](CN(C)C(=O)Nc2cccc3ccccc23)[C@@H](C)CN([C@@H](C)CO)C(=O)c2cc(NS(=O)(=O)c3cn(C)cn3)ccc2O1,0.08% (inactive),-14.1%,8.18%
COc1ccc2c3c(n(C)c2c1)[C@@H](CO)N(C(=O)CN1CCOCC1)CC31CCN(Cc2ccncc2)CC1,1.45% (inactive),2.53%,-1.13%
O=C(Nc1ccc(Br)cn1)c1ccc([N+](=O)[O-])o1,-3.84% (inactive),-3.66%,-3.37%
O=C(NCCS(=O)(=O)N1CCN(c2ccccc2F)CC1)c1ccc(Br)o1,-32% (active),-25.8%,-5.03%
Cc1cc(C)c(C#N)c(Nc2cccc(Br)c2)n1,11.7% (inactive),6.25%,3.63%
CCC(=O)N1CC(=O)N2[C@@H](CO)[C@H](c3ccc(C#CC4CCCC4)cc3)[C@@H]2C1,1.66% (inactive),-3.78%,-1.59%
Cc1ccccc1-n1nc(SCC(=O)O)sc1=S,-0.028% (inactive),2.15%,5.05%
CCCNC(=O)N1[C@H](CO)[C@H]2c3ccccc3N(C(=O)Nc3cccc(Cl)c3)C[C@H]21,-57.4% (inactive),-71.6%,-12.8%
C[C@@H]1CN([C@@H](C)CO)S(=O)(=O)c2ccc(Br)cc2O[C@H]1CN(C)S(=O)(=O)c1ccccc1,-30.9% (inactive),-59.2%,14%
CN1C(CC(=O)Nc2ccc(Br)cc2)c2ccccc2CC1(C)C (stereo not drawn),-26.3% (active),-20.9%,-0.455%
O=C(CC1CC1)N1CC(=O)N2[C@H](CO)[C@H](c3ccc(C#Cc4ccc(F)cc4)cc3)[C@@H]2C1,-21.5% (inactive),-61.2%,15.4%
COc1ccc(CCNc2ncnc3c2nnn3Cc2ccccc2)cc1,4.94% (inactive),7.23%,-1.23%
O=C(NCc1nnc(SCC(=O)N2CCC(Cc3ccccc3)CC2)o1)c1ccco1,-22.9% (active),-18.5%,-1.19%
COc1cccc(CN(C)CC(=O)NCc2ccccc2Cl)c1OC,-25.4% (active),-20.5%,1.05%

SMILES,GFP signal change (wild-type ribosome),OD600 change,RFP signal change
O=C(Cc1ccc(Cl)cc1)c1ccccc1,3.35% (inactive),2.91%,-5.05%
Nc1ccn([C@@H]2O[C@H](C(=O)N[C@H]3CCCCNC3=O)[C@@H](O)[C@H]2O)c(=O)n1,23% (inactive),2.48%,2.71%
C[C@@H]1CCCCO[C@@H](CN(C)C(=O)c2ccccc2)[C@H](C)CN([C@@H](C)CO)C(=O)c2cc(NS(=O)(=O)c3cn(C)cn3)ccc2O1,4.03% (inactive),4.12%,-1.99%
COc1ccc2c3c(n(C)c2c1)[C@@H](CO)N(C(=O)c1cnccn1)CC31CCN(C(C)=O)CC1,4.42% (inactive),18.1%,-2.67%
CC(C)(C)OC(=O)N1CCC(C(=O)Nc2cccc(C(=O)NCCc3ccccc3)c2)CC1,2.29% (inactive),6.05%,0.0785%
C[C@H]1CN([C@@H](C)CO)C(=O)Cc2cc(NC(=O)C3CC3)ccc2O[C@H]1CN(C)S(=O)(=O)c1ccc(Cl)cc1,-2.58% (inactive),-5.07%,2.87%
COc1cccc(N2C(=O)CN(Cc3ccccc3)C2=S)c1,-8.56% (inactive),-0.07%,3.96%
Brc1ccccc1CN1CCC(Cc2ccccc2)CC1,-24.7% (active),-12%,-3.42%
COc1ccc(NC(=O)Nc2ccc3c(c2)C(=O)N([C@H](C)CO)C[C@@H](C)[C@H](CN(C)CC2CCCCC2)OCCCC[C@@H](C)O3)cc1,2.06% (inactive),-1.06%,2.56%
CN(C(=O)CN1C(=O)/C(=C/c2ccc(Cl)cc2)SC1=S)C1CCS(=O)(=O)C1 (stereo not drawn),15.8% (inactive),11%,0.337%
Cc1cc(=O)[nH]c(N/N=C/c2c(C)nn(-c3ccccc3Cl)c2Cl)n1,-2.91% (inactive),6.48%,-1.95%
COc1ccc(CNC(=O)CN(Cc2ccccc2Cl)C(=O)c2csnn2)cc1,6.12% (inactive),13.2%,1.92%
CN(/N=C/c1ccccc1)C(=S)c1ccccc1,-28.9% (active),-13.5%,-2.92%
CCCN(C)C[C@@H]1OCCCC[C@@H](C)Oc2ccc(NC(=O)CCCN(C)C)cc2C(=O)N([C@H](C)CO)C[C@@H]1C,-2.58% (inactive),6.85%,-0.525%
Cc1ccc(OCCCn2c(=O)oc3ccccc32)cc1,-33.5% (active),-20.9%,-1.83%
COc1cccc(C(=O)NCCSc2ccc(Br)cc2)c1,-49.8% (inactive),-75.8%,-16.7%
O=C(NNS(=O)(=O)c1ccccc1)c1cnn(-c2ccc(Cl)cc2)c1C(F)(F)F,-40.1% (active),20.1%,3.85%
COc1ccc(C(=O)C2CCCN(Cc3cccn3-c3ccccn3)C2)c(C)c1 (stereo not drawn),-15.2% (inactive),-23%,0.721%
COc1ccccc1C(=O)NCCC(=O)NCC(c1ccco1)N1CCCCC1 (stereo not drawn),3.93% (inactive),11.1%,2.81%
C[C@@H]1CN([C@H](C)CO)C(=O)c2cc(NC(=O)C3CCCCC3)ccc2O[C@@H](C)CCCCO[C@H]1CN(C)S(C)(=O)=O,-1.08% (inactive),0.309%,-2.76%
CN1C(=O)c2cc(NC(=O)c3ccc(Cl)cc3)ccc2OC[C@H]2O[C@H](CC(=O)O)CC[C@H]21,1.69% (inactive),1.68%,-1.26%
CNC[C@H]1Oc2ccccc2CC(=O)N(C)C[C@H]1C,1.46% (inactive),4.75%,-1.05%

SMILES,GFP signal change (wild-type ribosome),OD600 change,RFP signal change
O=C(NCC[C@@H]1CC[C@@H](NC(=O)c2ccccc2F)[C@H](CO)O1)c1ccc2c(c1)OCO2,0.211% (inactive),0.175%,-1.31%
O=C(C[C@H]1C[C@H]2c3cc(NC(=O)C4CCOCC4)ccc3O[C@H]2[C@@H](CO)O1)NCCN1CCCCC1,5.5% (inactive),7.29%,1.6%
Cc1cc(C(=O)OCC(=O)N2c3ccccc3NC(=O)C2(C)C)c(C)n1-c1ccccc1,-9.02% (inactive),-33.1%,-9.39%
CN1CCCCN2[C@H](CO)[C@H](c3ccc(-c4ccc(F)cc4)cc3)[C@@H]2C1,3.95% (inactive),2.06%,-2.51%
CC(C)NC(=O)N(C)C[C@H]1Oc2cc(-c3cncnc3)ccc2S(=O)(=O)N([C@@H](C)CO)C[C@H]1C,3.27% (inactive),3.02%,-2.21%
COC(=O)C[C@H]1C[C@H]2c3cc(NC(=O)NC4CCCCC4)ccc3O[C@H]2[C@H](CO)O1,3.18% (inactive),0.77%,1.45%
Cn1nc(-c2ccccc2)c2cc([N+](=O)[O-])ccc21,0.085% (inactive),1.86%,-0.696%
COc1ccccc1CC(=O)NCCc1c[nH]c2ccccc12,-17.2% (active),-2.84%,2.84%
O=C(C1CCCC1)N1CC(=O)N2[C@@H](CO)[C@H](c3ccc(C#CC4CCCC4)cc3)[C@@H]2C1,-40.8% (inactive),-65.7%,1.78%
CCCS(=O)(=O)N1CCC(CCOc2ccccc2)(C(=O)OCC)CC1,-17.9% (inactive),-32.1%,-4.54%
c1ccc2sc(NN=C3CCCC3)nc2c1,-34.8% (active),-19.9%,0.135%
Cc1nn(-c2ccc(F)cc2)c(Cl)c1/C=C(/CCC(=O)O)c1nc2ccccc2s1,-52.2% (inactive),-75.8%,-17.8%
O=C(Nc1ccccc1N1CCN(C(=O)c2ccccc2)CC1)c1ccco1,-8.24% (inactive),-9.77%,-0.948%
CCC(=O)N1C[C@@H](C)[C@H](OC)CN(C)C(=O)c2ccc(NC(=O)c3cc(C)on3)cc2OC[C@H]1C,0.768% (inactive),1.75%,-1.23%
CCC(=O)N1CC2(CN(C(=O)Nc3ccccc3F)C2)c2c([nH]c3cc(OC)ccc23)[C@H]1CO,-3.51% (inactive),-1.81%,1.22%
Cc1ccc(/C(N)=N/OC(=O)COc2ccc(Cl)c(C)c2)cc1,6.91% (inactive),1.73%,-7.27%
O=S(=O)(NCCOc1cccc2cccnc12)c1ccc(F)cc1,-21.1% (active),-16%,1.43%
C[C@H](CO)N1C[C@H](C)[C@H](CN(C)C(=O)C2CC2)OCc2ccccc2-c2ccccc2C1=O,3.14% (inactive),2.12%,-2.73%
CC(=O)N1C[C@@H]2C(c3ccccc3)[C@H](C1)N2Cc1ccc(F)cc1 (stereo partly drawn),-7.42% (inactive) and -0.918% (inactive),-6.55% and 0.0005%,2.17% and -0.988%
COc1ccc(S(=O)(=O)Nc2ccc3c(c2)C(=O)N([C@H](C)CO)C[C@H](C)[C@H](CN(C)S(=O)(=O)c2ccc(Cl)cc2)O3)cc1,-0.9% (inactive),-8.14%,4.68%
CCCNC(=O)C[C@@H]1C[C@H]2c3cc(NC(=O)Nc4ccccc4F)ccc3O[C@H]2[C@H](CO)O1,-3.87% (inactive),-12.4%,1.51%
Cc1c(/C=N\NC(=O)c2cc3ccccc3o2)c2ccccc2n1C,-23.4% (active),-4.47%,6.38%
